Data taken from the supplement of paper PMC8728848.
About 410 targets per protein were measured; listed, in parts, are those with the strongest signals and a random draw of the rest.

Tests used:
Assay in all cases: glycan array binding signal (z-score within array); higher = stronger binding
Conditions in all cases: glycan notation: IUPAC condensed, linker removed
[1] = molecular target: Glc(a1-6)Glc(a1-6)Glc(a1-6)Glc
In short: (§1)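 Glycan array data came from 3228 arrays in the Consortium for Functional Glycomics database, and only arrays with an available protein sequence were kept. Glycan names were put into IUPAC-condensed notation, and columns mapping to the same glycan were averaged. The binding signal is a within-array Z-score, averaged across arrays of one protein sequence run at different concentrations or buffers and across linkers. A negative Z-score can be read as non-binding.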

[2] = molecular target: Glc(b1-4)Glc(b1-4)Glc(b1-4)Glc(b1-4)Glc(b1-4)Glc(b1-4)Glc(b1-4)Glc(b1-4)Glc
In short: as §1

[3] = molecular target: Glc(b1-4)Glc(b1-4)Glc(b1-4)Glc(b1-4)Glc(b1-4)Glc(b1-4)Glc(b1-4)Glc(b1-4)Glc(b1-4)Glc
In short: as §1

[4] = molecular target: Glc(b1-4)Glc(b1-4)Glc(b1-4)Glc(b1-4)Glc(b1-4)Glc(b1-4)Glc(b1-4)Glc(b1-4)Glc(b1-4)Glc(b1-4)Glc
In short: as §1

[5] = molecular target: Glc(b1-4)Glc(b1-4)Glc(b1-4)Glc(b1-4)Glc(b1-4)Glc(b1-4)Glc(b1-4)Glc(b1-4)Glc(b1-4)Glc(b1-4)Glc(b1-4)Glc
In short: as §1

[6] = molecular target: Glc(b1-4)Glc(b1-4)Glc(b1-4)Glc(b1-4)Glc(b1-4)Glc(b1-4)Glc(b1-4)Glc(b1-4)Glc(b1-4)Glc(b1-4)Glc(b1-4)Glc(b1-4)Glc
In short: as §1

GlcA(b1-3)Gal = molecular target: GlcA(b1-3)Gal
In short: as §1

[7] = molecular target: GlcA3S(b1-3)Gal(b1-4)GlcNAc(b1-2)Man
In short: as §1

[8] = molecular target: GlcNAc(b1-2)Gal(b1-3)GalNAc
In short: as §1

[9] = molecular target: GlcNAc(b1-2)Man(a1-3)[GlcNAc(b1-2)Man(a1-6)]Man(b1-4)GlcNAc(b1-4)GlcNAc
In short: as §1

[10] = molecular target: GlcNAc(b1-3)Gal(b1-4)GlcNAc(b1-2)Man(a1-3)[GlcNAc(b1-3)Gal(b1-4)GlcNAc(b1-2)Man(a1-6)]Man(b1-4)GlcNAc(b1-4)GlcNAc
In short: as §1

[11] = molecular target: GlcNAc(b1-3)Gal(b1-4)GlcNAc(b1-2)Man(a1-3)[GlcNAc(b1-3)Gal(b1-4)GlcNAc(b1-2)Man(a1-6)]Man(b1-4)GlcNAc(b1-4)[Fuc(a1-6)]GlcNAc
In short: as §1

[12] = molecular target: GlcNAc(b1-3)Gal(b1-4)GlcNAc(b1-3)Gal(b1-4)GlcNAc(b1-3)Gal(b1-4)GlcNAc(b1-3)Gal(b1-4)GlcNAc(b1-2)[GlcNAc(b1-3)Gal(b1-4)GlcNAc(b1-3)Gal(b1-4)GlcNAc(b1-3)Gal(b1-4)GlcNAc(b1-3)Gal(b1-4)GlcNAc(b1-6)]Man(a1-6)[GlcNAc(b1-3)Gal(b1-4)GlcNAc(b1-3)Gal(b1-4)GlcNAc(b1-3)Gal(b1-4)GlcNAc(b1-3)Gal(b1-4)GlcNAc(b1-2)Man(a1-3)]Man(b1-4)GlcNAc(b1-4)[Fuc(a1-6)]GlcNAc
In short: as §1

[13] = molecular target: GlcNAc(b1-3)Gal(b1-4)GlcNAc(b1-6)[Gal(b1-3)]GalNAc
In short: as §1

[14] = molecular target: GlcNAc(b1-3)[GlcNAc(b1-6)]Gal
In short: as §1

[15] = molecular target: GlcNAc(b1-3)[GlcNAc(b1-6)]Gal(b1-4)GlcNAc(b1-3)[GlcNAc(b1-6)]Gal(b1-4)GlcNAc(b1-3)Gal(b1-4)Glc
In short: as §1

GlcNAc(b1-4)GlcNAc = molecular target: GlcNAc(b1-4)GlcNAc
In short: as §1

[16] = molecular target: GlcNAc(b1-4)GlcNAc(b1-4)GlcNAc(b1-4)GlcNAc
In short: as §1

[17] = molecular target: HexA(a1-3)GalNAc4S(b1-4)GlcA(b1-3)GalNAc4S(b1-4)GlcA(b1-3)GalNAc4S(b1-4)GlcA(b1-3)GalNAc4S(b1-4)GlcA(b1-3)GalNAc4S(b1-4)GlcA(b1-3)GalNAc4S(b1-4)GlcA(b1-3)GalNAc4S
In short: as §1

[18] = molecular target: Man(a1-2)Man(a1-6)[Man(a1-3)]Man(a1-6)[Man(a1-2)Man(a1-2)Man(a1-3)]Man(b1-4)GlcNAc(b1-4)GlcNAc
In short: as §1

Neu5Ac(a2-3)Gal = molecular target: Neu5Ac(a2-3)Gal
In short: as §1

[19] = molecular target: Neu5Ac(a2-3)Gal(b1-3)GalNAc(b1-3)Gal(a1-4)Gal(b1-4)Glc
In short: as §1

[20] = molecular target: Neu5Ac(a2-3)Gal(b1-3)GlcNAc(b1-2)Man(a1-3)[Neu5Ac(a2-3)Gal(b1-3)GlcNAc(b1-2)Man(a1-6)]Man(b1-4)GlcNAc(b1-4)GlcNAc
In short: as §1

[21] = molecular target: Neu5Ac(a2-3)Gal(b1-3)[Neu5Ac(a2-3)Gal(b1-4)]GlcNAc
In short: as §1

[22] = molecular target: Neu5Ac(a2-3)Gal(b1-3)[Neu5Ac(a2-6)]GalNAc
In short: as §1

[23] = molecular target: Neu5Ac(a2-3)Gal(b1-4)GlcNAc(b1-2)Man(a1-3)[Neu5Ac(a2-3)Gal(b1-4)GlcNAc(b1-2)Man(a1-6)]Man(b1-4)GlcNAc(b1-4)GlcNAc
In short: as §1

[24] = molecular target: Neu5Ac(a2-3)Gal(b1-4)GlcNAc(b1-2)Man(a1-3)[Neu5Ac(a2-3)Gal(b1-4)GlcNAc(b1-2)Man(a1-6)]Man(b1-4)GlcNAc(b1-4)[Fuc(a1-6)]GlcNAc
In short: as §1

[25] = molecular target: Neu5Ac(a2-3)Gal(b1-4)[Fuc(a1-3)]GlcNAc6S
In short: as §1

[26] = molecular target: Neu5Ac(a2-3)Gal(b1-4)[Qui(a1-3)]GlcNAc(b1-3)Gal
In short: as §1

[27] = molecular target: Neu5Ac(a2-3)GalNBz(b1-4)GlcNAc
In short: as §1

[28] = molecular target: Neu5Ac(a2-3)[GalNAc(b1-4)]Gal(b1-3)GalNAc(b1-4)[Neu5Ac(a2-3)]Gal(b1-4)Glc
In short: as §1

[29] = molecular target: Neu5Ac(a2-3)[GalNAc(b1-4)]Gal(b1-4)GlcNAc
In short: as §1

[30] = molecular target: Neu5Ac(a2-6)Gal(b1-4)GlcNAc(b1-2)Man(a1-3)[Neu5Ac(a2-6)Gal(b1-4)GlcNAc(b1-2)Man(a1-6)]Man(b1-4)GlcNAc(b1-4)[Fuc(a1-6)]GlcNAc
In short: as §1

[31] = molecular target: Neu5Ac(a2-6)Gal(b1-4)GlcNAc(b1-3)[Neu5Ac(a2-6)Gal(b1-4)GlcNAc(b1-6)]Gal(b1-4)Glc
In short: as §1

Neu5Ac(b2-3)Gal(b1-4)Glc = molecular target: Neu5Ac(b2-3)Gal(b1-4)Glc
In short: as §1

[32] = molecular target: Neu5Ac9Ac(a2-3)Gal(b1-4)GlcNAc
In short: as §1

[33] = molecular target: Neu5Ac9Ac(a2-3)Gal(b1-4)[Fuc(a1-3)]GlcNAc
In short: as §1

Neu5Gc(a2-6)GalNAc = molecular target: Neu5Gc(a2-6)GalNAc
In short: as §1

[34] = molecular target: Xyl(b1-4)Xyl(b1-4)Xyl(b1-4)Xyl(b1-4)Xyl(b1-4)Xyl
In short: as §1

B1: PNA (Arachis hypogaea), P02872 (protein)
chain: MKPFCVFLTFFLLLAASSKKVDSAETVSFNFNSFSEGNPAINFQGDVTVLSNGNIQLTNLNKVNSVGRVLYAMPVRIWSSATGNVASFLTSFSFEMKDIKDYDPADGIIFFIAPEDTQIPAGSIGGGTLGVSDTKGAGHFVGVEFDTYSNSEYNDPPTDHVGIDVNSVDSVKTVPWNSVSGAVVKVTVIYDSSTKTLSVAVTNDNGDITTIAQVVDLKAKLPERVKFGFSASGSLGGRQIHLIRSWSFTSTLITTTRRSIDNNEKKIMNMASA
- glycan array binding signal (z-score) [1]: -0.136
- glycan array binding signal (z-score) [2]: 0.924
- glycan array binding signal (z-score) [3]: 1.4
- glycan array binding signal (z-score) [4]: 2.88
- glycan array binding signal (z-score) [5]: 1.98
- glycan array binding signal (z-score) [6]: 2.23
- glycan array binding signal (z-score) (GlcA(b1-3)Gal): -0.167
- glycan array binding signal (z-score) [7]: -0.368
- glycan array binding signal (z-score) [8]: -0.177
- glycan array binding signal (z-score) [9]: -0.143
- glycan array binding signal (z-score) [10]: 0.227
- glycan array binding signal (z-score) [11]: 0.22
- glycan array binding signal (z-score) [12]: 1.96
- glycan array binding signal (z-score) [13]: 5.04
- glycan array binding signal (z-score) [14]: -0.195
- glycan array binding signal (z-score) [15]: 2.02
- glycan array binding signal (z-score) (GlcNAc(b1-4)GlcNAc): -0.113
- glycan array binding signal (z-score) [16]: -0.195
- glycan array binding signal (z-score) [17]: -0.195
- glycan array binding signal (z-score) [18]: -0.178
- glycan array binding signal (z-score) (Neu5Ac(a2-3)Gal): -0.171
- glycan array binding signal (z-score) [19]: -0.112
- glycan array binding signal (z-score) [20]: -0.061
- glycan array binding signal (z-score) [21]: -0.21
- glycan array binding signal (z-score) [22]: -0.176
- glycan array binding signal (z-score) [23]: -0.148
- glycan array binding signal (z-score) [24]: -0.306
- glycan array binding signal (z-score) [25]: -0.225
- glycan array binding signal (z-score) [26]: -0.195
- glycan array binding signal (z-score) [27]: -0.195
- glycan array binding signal (z-score) [28]: -0.195
- glycan array binding signal (z-score) [29]: -0.138
- glycan array binding signal (z-score) [30]: -0.21
- glycan array binding signal (z-score) [31]: -0.195
- glycan array binding signal (z-score) (Neu5Ac(b2-3)Gal(b1-4)Glc): -0.195
- glycan array binding signal (z-score) [32]: -0.073
- glycan array binding signal (z-score) [33]: -0.195
- glycan array binding signal (z-score) (Neu5Gc(a2-6)GalNAc): -0.162
- glycan array binding signal (z-score) [34]: -0.195
